# Source: PubChem BioAssay AID2284378 (EPA ToxCast)
# Inconclusive results are not listed. The source made the active and inactive calls. How the source made its calls: active means hit-call score of the fitted dose curve at least 0.9, where 1 is the maximum; inconclusive means response in the unintended direction; inactive means score below 0.9.
# Tested on: frog Retinoid X Receptor beta (RXRb), gene 394278
# Experiment: ATG_frRXRb_EcoTox2: Attagene TRANS-FACTORIAL EcoTox-2 HepG2 Assay for frog Retinoid X Receptor beta (RXRb)
# Description: ATG_EcoTox2 is a cell-based, multiplexed assay created by modifying the existing Attagene TRANS-FACTORIAL system to include a panel of nuclear receptors from some or all the following species: human (Homo sapiens), african clawed frog (Xenopus laevis), rainbow trout (Oncorhynchus mykiss), japanese medaka (Oryzias latipes), and zebrafish (Danio rerio). The ECOTOX2-FACTORIAL format uses HepG2, a human liver cell line, with measurements taken at 24 hours after chemical dosing in a 24-well plate. ATG_frRXRb_EcoTox2 is one of 29 assay components calculated in the ATG_EcoTox2 assay. It is designed to make measurements of mRNA induction, a form of inducible reporter, as detected with fluorescence intensity signals by Reverse transcription polymerase chain reaction (RT-PCR) and Capillary electrophoresis technology.The assay endpoint ATG_frRXRb_EcoTox2 was analyzed in the positive analysis fitting direction relative to DMSO as the negative control and baseline of activity. Using a type of inducible reporter, measures of mRNA for gain-of-signal activity can be used to understand the reporter gene at the transcription factor-level as they relate to the gene RXRb. Furthermore, this assay endpoint can be referred to as a primary readout, because this assay has produced multiple assay endpoints where this one serves a reporter gene function. […]
# Human liver HepG2 cells are transiently transfected with multiple reporter transcription units (MRTUs) in 6-well plates using FuGene 6 reagent (Roche; 3 ml FuGene/1 mg DNA). […] A major difference between the CIS and TRANS system is that in CIS activities of endogenous TFs are measured, whereas the TRANS assay evaluates changes in activities of exogenous, chimeric NR-Gal4 proteins. […] The fragments were purified using Qiaquick PCR columns (Qiagen), analyzed on an ABI 3130xL genetic analyzer (Applied Biosystems) with peak positions identified by using a set of X-rhodamine (ROX)-labeled MapMarker1000 molecular weight standards (BioVentures). […]
row,Structure (SMILES),AC50
1,[Cl][Sn]([c]1ccccc1)([c]1ccccc1)[c]1ccccc1,0.0888 µM (active)
2,O=C(O)C(F)(F)C(F)(F)C(F)(F)C(F)(F)C(F)(F)C(F)(F)C(F)(F)F,30 µM (active)
3,CCCCOCN(C(=O)CCl)c1c(CC)cccc1CC,38.5 µM (active)
